The results in this text go back to PubChem BioAssay.

Values joined by “and” are separate entries in the source; they are usually repeats but may differ in a detail not shown here. Identical values can stand only once. For part of these data: Results with a measured potency or affinity are listed apart. Active and inactive are the calls of the source. Rule as the data show it, unless noted: active = parasite load remaining mostly below about 12% (no sharp cut-off); inactive = mostly above about 10%.

Assay [1] in a line: polyglutamine-triggered caspase-3 activation inhibitors, cell-based (AID 1583). The following applies: polyglutamine-induced caspase-3 activation, cell assay; stronger effect = higher value;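 tested at 10 µM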.
Assay [2] is described as follows: suppressors of polyQ aggregation in yeast, 75Q-TubU reporter (AID 1593). The following applies: Yeast 75Q polyglutamine aggregation reporter.
Assay [3] in a line: rescue of polyQ-huntingtin neuronal dysfunction in worms, whole organism, C. elegans mechanosensory neurons, N-terminal huntingtin (AID 1599). As to conditions: touch response, stronger effect = higher value.
Assay [4] in a line: inhibitors of mitochondrial cytochrome c release, biochemical, purified mitochondria (AID 1603).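 Also: mouse liver mitochondria challenged with calcium chloride; signal normalized to the plate average as 100%.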 As to conditions: stronger effect = lower value.
Assay [5] in a line: inhibitors of polyQ protein aggregation (AID 1604). The following applies: polyglutamine-induced protein aggregation inhibition assay; stronger effect = higher value; tested at 2.5 µM.
Assay [6] can be described thus: enhancers of glutamate uptake in motor neurons, MN-1 cell line (AID 1612).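 Also: tested at 1 µM final; 0% = mean of DMSO vehicle wells on each plate; positive means more glutamate uptake than control and negative means less.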 As to conditions: MN-1 motor neuron cells, stronger effect = higher value.
A short description of assay [7]: suppressors of polyglutamine aggregation in yeast, 75Q-TubH (AID 1616). The following applies: S. cerevisiae 75Q-TubH polyglutamine aggregation suppression; stronger effect = higher value.
The nature of assay [8]: liver-stage malaria parasite growth inhibition, primary screen, cell-based, HepG2, luciferase luminescence, HepG2 viability (AID 624349).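 Also: 100% = mean of DMSO negative control wells on the same plate.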 As to conditions: P. berghei liver stage in HepG2, luciferase luminescence, concentration not given here; parasite load remaining: stronger effect = lower value; viability: measured here: HepG2 viability without parasites.
Assay [9] in a line: differential killing of epithelial or mesenchymal cells, primary screen, imaging, PC-3E GFP, TEM4-18 mCherry, co-culture (AID 1345086;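 active = compounds killing one labelled cell type while sparing the other, by normalised counts and ratio limits, not self-fluorescent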;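 as to all read-outs here: cells exposed to compound for 72 h before imaging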;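 as to red/green cell ratio (normalised): normalised mesenchymal count divided by normalised epithelial count so high means epithelial killing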). As to conditions: imaging cell counts, at 1 µM; for red/green cell ratio (normalised): actives lie on both sides, counts scaled to control wells, 1 = unselective.
The nature of assay [10]: sensitizers of A549 cells to miR-34 induction, primary screen, imaging, A549 dox-inducible miR-34, nuclei and caspase counts (AID 1347080;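 active = compounds whose cell count with miR-34 switched on is under 0.7 times the count with it off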). The following applies: A549 miR-34 inducible, Hoechst nuclei count, 48 h.
A short description of assay [11]: reducers of polyQ inclusions in PC12 cells, cell-based, NGF-treated PC12, GFPQ80 (AID 1614).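 Also: lower means fewer inclusions and 0 means no inclusions at all.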 The following applies: PC12 NGF-treated GFP-polyQ80 inclusion reduction.
[12] abbreviates: measured here: epithelial PC-3E GFP cell survival.
Setting [13] is: measured here: mesenchymal TEM4-18 mCherry cell survival.
Where [14] appears, read: stronger effect = lower value, cell number ratio, induced over uninduced.
Setting [15] is: measured here: relative caspase fold change +Dox/-Dox.
Where [16] appears, read: measured here: total cells with miR-34 induction, stronger effect = lower value.
The mark [17] stands for this setting: measured here: total cells without miR-34 induction.

One may read the inhibition as the relative decrease from the control value, in per cent. For orientation: viability means the share of living cells, or the viability signal relative to a control. As for `C[C@H](CCC(=O)O)[C@H]1CCC2C3C(CC[C@@]21C)[C@@]1(C)CC[C@@H](O)C[C@H]1C[C@H]3O` (some centres undefined), the inhibition in assay [1] was 13.5%. The score in assay [2] was -0.55. Also, the rescue above control in [3] is -0.69. Also, the cytochrome c release ratio in assay [4] came out at 0.92. The inhibition of aggregation in assay [5] amounted to 21.1%. The glutamate uptake change in [6] was -19.3%. Also, in [7], the aggregation suppression score amounted to 0.165. In addition, the parasite load remaining in assay [8] was 96.5% (inactive) and 33.9% (inactive). Besides, the viability in assay [8] was 70.7% and 87%. In addition, the red/green cell ratio (normalised) in assay [9] was 1.27 (inactive). In addition, the normalised cell number is 0.99 in assay [9] (setting [12]) and 1.25 in assay [9] (setting [13]). For the same molecule, the fold change is 0.893 (inactive) in assay [10] (setting [14]) and 3.03 in [10] (setting [15]). The cell count in [10] (setting [16]) is 10800; in [10] (setting [17]), 12100.

For `C#C[C@]1(O)CCC2C3CCC4=Cc5oncc5C[C@]4(C)C3CC[C@@]21C` (some centres undefined), the inhibition in assay [1] worked out at 10.9%. Moreover, the score in assay [2] was 1.04. In addition, the rescue above control in [3] was 5.61. Moreover, in assay [4], the cytochrome c release ratio amounted to 1.19. Also, in assay [5], the inhibition of aggregation came out at 69.1%. In [6], the glutamate uptake change was -6.15%. This molecule came in with an aggregation suppression score in assay [7] of 0.874. In [8], the parasite load remaining was 83.8% (inactive) and 19.9% (inactive). Also, the viability in assay [8] was 69% and 89.7%. In assay [9], the red/green cell ratio (normalised) is 1.05 (inactive). Also, the normalised cell number in assay [9] (setting [12]) is 1.19; in assay [9] (setting [13]) it was 1.26. Besides, the fold change in assay [10] (setting [14]) was 0.952 (inactive); in assay [10] (setting [15]), 2.2. Also, the values for the cell count in assay [10] (setting [16]) and in assay [10] (setting [17]) were 9590 and 10100, respectively.

With `C#C[C@]1(OC(C)=O)CCC2C3CCC4=CC(=O)CC[C@@H]4C3CC[C@@]21C` (some centres undefined), the inhibition in [1] is 17.5%. This molecule also returned a score in [2] of 0.07. For the same molecule, the rescue above control in assay [3] was 0.31. The cytochrome c release ratio in [4] worked out at 1.09. Further, the inhibition of aggregation in assay [5] was determined as 7.32%. Besides, the glutamate uptake change in [6] was found to be 12.7%. This molecule had an aggregation suppression score in assay [7] of 0.237. The parasite load remaining in [8] was 88.9% (inactive) and 45.6% (inactive). In addition, in assay [8], the viability is 69.5% and 94.9%. In addition, the red/green cell ratio (normalised) in assay [9] is 1.18 (inactive). Also, the normalised cell number in assay [9] (setting [12]) turned out to be 1; in [9] (setting [13]) it was 1.17. For the same molecule, the fold change is 0.881 (inactive) in [10] (setting [14]) and 2.11 in assay [10] (setting [15]). In addition, the results for the cell count in [10] (setting [16]) and in assay [10] (setting [17]) were 10900 and 12400, respectively.

`CN1C2CC[C@@H]1CC(OC(=O)[C@H](CO)c1ccccc1)C2` (some centres undefined): the inhibition in [1] came to 10%. In addition, in assay [2], the score came out at 1.23. In [3], this molecule displayed a rescue above control of 0.71. In [4], the cytochrome c release ratio is 1.28. In addition, in assay [5], the inhibition of aggregation was 89.7%. For the same molecule, in [6], the glutamate uptake change is -13.3%. Besides, the inclusion score in [11] turned out to be 2. The aggregation suppression score in assay [7] stood at 1.46. In assay [8], the parasite load remaining is 85.7% (inactive) and 75.8% (inactive). In addition, in [8], the viability is 72.7% and 94.9%. Further, in [9], the red/green cell ratio (normalised) was 0.96 (inactive). Besides, the normalised cell number in [9] (setting [12]) came out at 1.11; in assay [9] (setting [13]) it was 1.07. Also, the fold change in assay [10] (setting [14]) is 0.837 (inactive); in [10] (setting [15]) it was 0.536. The cell count in [10] (setting [16]) is 10500; in assay [10] (setting [17]), 12600.

Consider `O=C1O[C@@H](CO)[C@H](O)[C@@H](O)[C@@H]1O`, for which the inhibition in [1] is -15.4%. Also, the score in [2] turned out to be 1.29. In assay [3], this molecule showed a rescue above control of 7.61. Besides, the cytochrome c release ratio in [4] was 0.98. This molecule also came in with an inhibition of aggregation in assay [5] of 50.7%. Also, in [6], the glutamate uptake change is -5.06%. Besides, the inclusion score in assay [11] worked out at 2. In [7], the aggregation suppression score was 1.09. For the same molecule, in assay [8], the parasite load remaining is 176% (inactive) and 30.6% (inactive). Moreover, in assay [8], the viability was 83.8% and 96.7%. Further, the red/green cell ratio (normalised) in assay [9] was 1.05 (inactive). For the same molecule, the normalised cell number in assay [9] (setting [12]) amounted to 0.98; in assay [9] (setting [13]), 1.02. Moreover, the fold change in [10] (setting [14]) is 0.946 (inactive); in assay [10] (setting [15]) it was 2.61. The cell count in [10] (setting [16]) stood at 12000; in assay [10] (setting [17]) it was 12600.

For `CC(C)[N+]1(C)C2CC[C@@H]1CC(OC(=O)C(CO)c1ccccc1)C2` (some centres undefined), the inhibition in assay [1] turned out to be 3.73%. In assay [2], the score was determined as 1.48. In addition, the rescue above control in assay [3] is -2.72. For the same molecule, in assay [4], the cytochrome c release ratio is 0.9. In assay [5], this molecule displayed an inhibition of aggregation of 73%. Besides, in assay [6], the glutamate uptake change is -1.05%. In [11], this molecule registered an inclusion score of 2. In assay [7], this molecule registered an aggregation suppression score of 0.901. Also, the parasite load remaining in [8] was 88% (inactive) and 61.6% (inactive). Further, the viability in assay [8] was 79% and 98.1%. For the same molecule, the red/green cell ratio (normalised) in assay [9] is 0.61 (inactive). Moreover, the normalised cell number in [9] (setting [12]) came out at 1.35; in assay [9] (setting [13]) it was 0.82. In addition, the fold change in assay [10] (setting [14]) was 0.876 (inactive); in assay [10] (setting [15]) it was 1.18. Besides, the cell count was found to be 10700 in assay [10] (setting [16]) and 12200 in [10] (setting [17]).
